Bioassay records as filed in PubChem.
IDE exosite FP = exo-site inhibitors of human IDE, primary screen, biochemical, fluorescence anisotropy, probe displacement; Insulin-degrading enzyme (Homo sapiens), P14735; purified IDE, FL-6b probe fluorescence polarization; hits give low values; z-score at 20 µM; actives 6.3% (n = 17,000);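 active = z-score of -3 or lower, meaning strong loss of probe binding signal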;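 also: His-tagged human IDE residues 42-1019 made in E. coli with 30 nM FL-6b probe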
Target sequence (P14735 42-1019 limits assumed): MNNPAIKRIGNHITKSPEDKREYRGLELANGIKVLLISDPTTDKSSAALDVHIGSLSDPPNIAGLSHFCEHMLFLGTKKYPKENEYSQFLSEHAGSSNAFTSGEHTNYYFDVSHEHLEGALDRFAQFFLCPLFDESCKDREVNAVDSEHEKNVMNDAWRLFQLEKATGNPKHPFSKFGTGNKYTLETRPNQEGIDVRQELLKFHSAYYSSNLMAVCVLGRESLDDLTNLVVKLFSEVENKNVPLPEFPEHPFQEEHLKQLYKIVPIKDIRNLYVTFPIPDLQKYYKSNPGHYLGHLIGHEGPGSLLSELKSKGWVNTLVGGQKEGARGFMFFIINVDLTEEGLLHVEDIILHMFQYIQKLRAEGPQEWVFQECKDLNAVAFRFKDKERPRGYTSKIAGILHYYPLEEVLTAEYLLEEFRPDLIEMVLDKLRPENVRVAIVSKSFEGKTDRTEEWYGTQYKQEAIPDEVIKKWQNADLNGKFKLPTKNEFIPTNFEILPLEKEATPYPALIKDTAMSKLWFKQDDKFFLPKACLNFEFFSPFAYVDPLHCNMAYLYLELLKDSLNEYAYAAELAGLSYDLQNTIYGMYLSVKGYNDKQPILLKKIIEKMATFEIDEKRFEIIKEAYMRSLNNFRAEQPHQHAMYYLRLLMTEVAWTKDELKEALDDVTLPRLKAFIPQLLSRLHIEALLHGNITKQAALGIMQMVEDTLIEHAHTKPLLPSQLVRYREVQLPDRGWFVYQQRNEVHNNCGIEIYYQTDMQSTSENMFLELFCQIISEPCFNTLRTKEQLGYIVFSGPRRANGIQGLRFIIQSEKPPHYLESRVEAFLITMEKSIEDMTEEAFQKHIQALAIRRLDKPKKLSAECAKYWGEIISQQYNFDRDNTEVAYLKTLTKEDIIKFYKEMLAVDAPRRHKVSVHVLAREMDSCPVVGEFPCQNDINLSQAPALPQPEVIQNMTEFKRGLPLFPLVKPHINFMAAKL
Large screens that a line does not name were inactive. Only a selection was taken, and hits are over-represented in it overall.

O=C(C1CC1)N1CC(=O)N2[C@H](CO)[C@H](c3ccc(C4=CCCCC4)cc3)[C@@H]2C1	none
N#C[C@@H]1[C@H](c2ccc(-c3ccccc3F)cc2)[C@@H](CO)N1C(=O)C1CC1	none
O=C(C1CCCC1)N1CC(=O)N2[C@H](CO)[C@H](c3ccc(C#CC4CCCC4)cc3)[C@@H]2C1	none
CCCNC(=O)N1CCC2(CC1)CN(Cc1cccc(OC)c1)[C@H](CO)c1[nH]c3cc(OC)ccc3c12	IDE exosite FP -4.6
Cc1noc(C)c1NC(=O)Nc1ccc2c(c1)C(=O)N(C)[C@@H]1CC[C@H](CC(=O)N[C@H]3CCN(Cc4ccccc4)C3)O[C@H]1CO2	none
C[C@@H]1CN([C@H](C)CO)C(=O)Cc2cc(N(C)C)ccc2O[C@@H]1CN(C)C(=O)NC1CCCCC1	none
CO[C@H]1CC[C@H]2CCOc3ccc(C#N)cc3C(=O)N(C)CC3(CCCCC3)CC(=O)N(C)C[C@H]1O2	none
N#C[C@@H]1[C@H](c2ccccc2-c2cccc(F)c2)[C@H](CO)N1C(=O)Cc1cccnc1	none
O=C(C1CCC1)N1CC(=O)N2[C@@H](CO)[C@H](c3ccc(C#CCc4ccccc4)cc3)[C@@H]2C1	none
CS(=O)(=O)N1[C@H](C#N)[C@@H](c2ccccc2)[C@H]1CO	none
COc1ccccc1-c1ccc([C@H]2[C@@H](C#N)N[C@@H]2CO)cc1	none
CCCNC(=O)N1[C@H](CO)[C@@H](c2ccc(C3=CCCC3)cc2)[C@@H]1CNC(=O)CC	none
COCC(=O)Nc1ccc2c(c1)[C@H]1C[C@@H](CC(=O)N[C@H](C)c3ccccc3)O[C@H](CO)[C@H]1O2	none
CC(=O)N1CC(=O)N2[C@@H](CO)[C@H](c3ccc(-c4ccc(C#N)cc4)cc3)[C@@H]2C1	none
Cc1cccc(-c2ccc([C@H]3[C@@H](CO)N4CCCCN(C(=O)NC(C)C)C[C@@H]34)cc2)c1	IDE exosite FP -6.02
Cc1ccccc1S(=O)(=O)Nc1ccc2c(c1)C(=O)N(C)[C@@H]1CC[C@H](CC(=O)O)O[C@@H]1CO2	none
O=C(NC[C@H]1N[C@H](CO)[C@@H]1c1ccc(-c2ccccc2F)cc1)c1ccccc1	IDE exosite FP -9.99
CCCNC(=O)N1[C@@H]2Cn3c(cccc3=O)[C@H]1[C@@H](C(=O)N1CCC(Cc3ccccc3)CC1)[C@@H]2CO	none
COCC(=O)NC[C@H]1N[C@H](CO)[C@@H]1c1ccc(-c2ccccc2F)cc1	IDE exosite FP -3.08
COCC(=O)N1CCCCN2[C@@H](CO)[C@@H](c3ccc(C#Cc4ccccc4)cc3)[C@@H]2C1	IDE exosite FP -8.48
O=C(NCCc1ccncc1)[C@@H]1[C@@H](CO)[C@@H]2Cn3c(cccc3=O)[C@H]1N2Cc1ccccc1F	none
Cc1cccc(-c2ccc([C@@H]3[C@@H](CO)N4C(=O)CN(C(=O)Cc5ccccn5)C[C@@H]34)cc2)c1	IDE exosite FP -12
COc1ccc(-c2ccc([C@@H]3[C@H]4CN(CC5CCOCC5)CCCCN4[C@H]3CO)cc2)cc1	none
CN1c2ccc(Br)cc2[C@@H]2[C@@H](CCN2C(=O)c2ccc(F)cc2)[C@@H]1CO	none
C/C=C/c1ccc([C@H]2[C@@H](CO)N(C(=O)COC)[C@H]2CNC(=O)CC)cc1	none
COC(=O)c1ccc(CN2CC(=O)N3[C@H](CO)[C@H](c4ccc(Br)cc4)[C@@H]3C2)cc1	none
CC(C)NC(=O)N1CCCCN2[C@@H](CO)[C@H](c3ccc(C#Cc4ccccc4F)cc3)[C@@H]2C1	IDE exosite FP -13
COCC(=O)NC[C@H]1N[C@H](CO)[C@@H]1c1ccc(C2=CCCCC2)cc1	none
Cc1ccc(-c2ccc([C@H]3[C@H](CO)N4C(=O)CN(C(=O)c5ccncc5)C[C@@H]34)cc2)cc1	IDE exosite FP -3.2
N#C[C@H]1[C@@H](c2ccc(/C=C/c3ccccc3)cc2)[C@@H](CO)N1C(=O)Nc1ccccc1F	none
O=C(C[C@H]1CC[C@@H]2[C@H](COC[C@H](O)CN2C(=O)c2cnccn2)O1)N1CCN(c2ccccc2)CC1	none
COc1cccc(NC(=O)Nc2ccc3c(c2)C(=O)N(C)C[C@H](OC)[C@H](C)CN[C@H](C)CO3)c1	none
O=C(C1CCCCC1)N1CC(=O)N2[C@H](CO)[C@@H](c3ccc(C#Cc4cccc(F)c4)cc3)[C@H]2C1	none
O=C(c1ccncc1)N1CC(=O)N2[C@H](C1)[C@@H](c1ccc(-c3ccccc3)cc1)[C@@H]2CO	IDE exosite FP -6.8
Cc1ccc(-c2ccc([C@H]3[C@@H](CO)N4C(=O)CN(C(=O)Cc5ccccn5)C[C@@H]34)cc2)cc1	none
CN(C)Cc1cn(CC[C@H]2CC[C@@H](NC(=O)Cc3cccnc3)[C@@H](CO)O2)nn1	none
Cc1cccc(-c2ccc([C@H]3[C@H]4CN(C(=O)Cc5ccccn5)CC(=O)N4[C@H]3CO)cc2)c1	IDE exosite FP -4.5
O=C1NCCOCc2cn(nn2)CCC[C@@H]1Cc1ccccc1	none
Cc1ccc(-c2ccc([C@H]3[C@@H](CO)N4CCCCN(Cc5ccccn5)C[C@H]34)cc2)cc1	none
